Results published in PubChem BioAssay (NCATS).
Several values for one entry are separate records, joined by “and”; a condition that tells them apart may be missing. Identical values can stand only once. Results filed as inconclusive are left out. The source holds several records for some structures; these can differ, active in one and inactive in another. Activity calls are given as the source filed them. Unless noted, calls follow the shape of the dose curve; as a rule, active = well fitted curve in the direction sought with a large enough effect; inconclusive = small, poorly fitted or top-dose-only effect, or another doubt; inactive = no such curve, though single readings can be large; an effect the other way counts as inactive or inconclusive.

How the values were obtained:
JEG-3 = experiment: Primary qHTS to identify gynecologic anti-cancer compounds using libraries of approved drugs and bioactive compounds (AID 1345084); settings: Gynecologic cancer cell panel viability, ATPlite luminescence, 48 h; series mostly up to 57.5 µM; also: nearly all actives have a fitted effect of over 55% in size; also: potency is read from the fitted curve at half-maximal effect
Outline: (§1)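 48 h compound exposure at 37 C, 5% CO2; five-point qHTS. ATPlite luminescence readout of cell ATP.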

OV90 = experiment: as above; settings: Gynecologic cancer cell panel viability, ATPlite luminescence, 48 h; series mostly up to 57.5 µM
Outline: as §1

PA-1 = experiment: as above; settings: Gynecologic cancer cell panel viability, ATPlite luminescence, 48 h; series mostly up to 57.5 µM
Outline: as §1

SKOV3 = experiment: as above; settings: Gynecologic cancer cell panel viability, ATPlite luminescence, 48 h; series mostly up to 57.5 µM
Outline: as §1

Tov-21-G = experiment: as above; settings: Gynecologic cancer cell panel viability, ATPlite luminescence, 48 h; series mostly up to 57.5 µM
Outline: as §1

Tov112D = experiment: as above; settings: Gynecologic cancer cell panel viability, ATPlite luminescence, 48 h; series mostly up to 57.5 µM
Outline: as §1

[1] = Drug repurposing screens with cells derived from glioblastoma tumor samples (AID 1345199); settings: GBM patient neurospheres viability, ATP luminescence, 48 h; also: nearly all actives have a fitted effect of over 40% in size; also: potency is read from the fitted curve at half-maximal effect; as to activity, negative = cell killing: % is scaled to controls: 0 for no effect and ±100 for the full control effect
Outline: (§2)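 Four patient lines of CD133+ GBM neurospheres were screened at several concentrations; hits were retested in those lines plus three slower-growing GBM lines, using 48-hour treatment and ATP-based viability.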

astro = experiment: as above; settings: viability, ATP luminescence, 48 h; series mostly up to 45.9 µM
Outline: as §2

[2] = molecular target: Nuclear receptor subfamily 1 group I member 2 (Rattus norvegicus) (UniProt Q9R1A7); experiment: qHTS assay for small molecule activators of the rat pregnane X receptor (rPXR) signaling pathway (AID 651751; call rule not given here; also: 0% is about no effect); settings: rPXR reporter cells, luciferase (One-Glo), 24 h
[3] = at 46.1 µM (top of the series), tumour line C
[4] = at 45.9 µM (top of the series), tumour line B
[5] = at 45.9 µM (top of the series), tumour line D
[6] = at 46 µM (top of the series), tumour line A
[7] = at 91.6 µM (top of the series), tumour line B
[8] = at 91.6 µM (top of the series), tumour line D
[9] = at 99.2 µM (top of the series), tumour line C

Chain of Nuclear receptor subfamily 1 group I member 2 (Rattus norvegicus) (Q9R1A7 whole entry, looked up): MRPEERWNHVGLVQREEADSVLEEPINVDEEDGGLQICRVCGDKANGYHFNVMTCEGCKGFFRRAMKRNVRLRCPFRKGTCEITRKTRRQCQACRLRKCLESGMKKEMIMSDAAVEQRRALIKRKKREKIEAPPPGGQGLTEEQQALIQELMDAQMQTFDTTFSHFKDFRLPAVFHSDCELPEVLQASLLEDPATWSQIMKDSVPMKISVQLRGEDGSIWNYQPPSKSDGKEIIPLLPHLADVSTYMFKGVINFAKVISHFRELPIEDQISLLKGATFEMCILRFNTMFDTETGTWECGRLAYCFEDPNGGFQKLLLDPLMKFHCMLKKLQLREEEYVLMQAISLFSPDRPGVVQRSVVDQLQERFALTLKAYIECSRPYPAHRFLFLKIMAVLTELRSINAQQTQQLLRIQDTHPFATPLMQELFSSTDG

CCN(CC)CCOCCOC(=O)C1(c2ccccc2)CCCC1
active: Potency ([1]; tumour line A) 2.24 µM | Potency ([1]; tumour line D) 12.6 µM
inactive: Potency (JEG-3) | Potency (OV90) | Potency (PA-1) | Potency (SKOV3) | Potency (Tov-21-G) | Potency (Tov112D) | activity, negative = cell killing [1, 3] -28.4%

CCN(Cc1ccncc1)C(=O)C(CO)c1ccccc1 (configuration not stated)
inactive: Potency (JEG-3) | Potency (OV90) | Potency (PA-1) | Potency (SKOV3) | Potency (Tov-21-G) | Potency (Tov112D) | activity, negative = cell killing [1, 4] -2.8% | activity, negative = cell killing [1, 5] -5.82% | activity, negative = cell killing [1, 6] -16.9% | activity, negative = cell killing [1, 3] 1.27% | Potency (astro)

NC(=Nc1ccccc1)Nc1ccccc1
active: Potency ([1]; tumour line A) 25.1 µM
14.1 µM (active) and inactive: Potency (OV90)
inactive: Potency (JEG-3) | Potency (PA-1) | Potency (SKOV3) | Potency (Tov-21-G) | Potency (Tov112D) | activity, negative = cell killing [1, 4] -2.03% | activity, negative = cell killing [1, 5] -11.9% | activity, negative = cell killing [1, 3] 5.57% | activity, negative = cell killing [1, 7] -24.2% | activity, negative = cell killing [1, 8] -23% | activity, negative = cell killing [1, 9] 19% | Potency (astro) | max response [2] -0.275% and 5.17%

NC/C=C/C(=O)O
inactive: Potency (JEG-3) | Potency (OV90) | Potency (PA-1) | Potency (SKOV3) | Potency (Tov-21-G) | Potency (Tov112D) | activity, negative = cell killing [1, 4] -2.84% | activity, negative = cell killing [1, 5] -13.4% | activity, negative = cell killing [1, 6] -7.07% | activity, negative = cell killing [1, 3] -22.1%

COC(=O)[C@@H](N)Cc1ccc(O)c(O)c1
inactive: Potency (JEG-3) | Potency (OV90) | Potency (PA-1) | Potency (SKOV3) | Potency (Tov-21-G) | Potency (Tov112D)

CN1C[C@H](C(=O)N[C@]2(C)O[C@@]3(O)[C@@H]4CCCN4C(=O)[C@H](Cc4ccccc4)N3C2=O)C[C@@H]2c3cccc4[nH]cc(c34)C[C@H]21
active: Potency ([1]; tumour line A) 10 µM
inactive: Potency (JEG-3) | Potency (OV90) | Potency (PA-1) | Potency (SKOV3) | Potency (Tov-21-G) | Potency (Tov112D) | activity, negative = cell killing [1, 4] -29.3% | activity, negative = cell killing [1, 3] 4.11%

CC(=O)OCC1=C(C(=O)O)N2C(=O)[C@@H](NC(=O)Cc3cccs3)[C@H]2SC1
inactive: Potency (JEG-3) | Potency (OV90) | Potency (PA-1) | Potency (SKOV3) | Potency (Tov-21-G) | Potency (Tov112D) | activity, negative = cell killing [1, 4] 5.86% | activity, negative = cell killing [1, 5] -7.52% | activity, negative = cell killing [1, 6] -19.9% | activity, negative = cell killing [1, 3] -19.9%

COCCOC(=O)C1=C(C)NC(C)=C(C(=O)OC(C)C)C1c1cccc([N+](=O)[O-])c1 (configuration not stated)
active: Potency ([1]; tumour line A) 14.1 µM
inactive: Potency (JEG-3) | Potency (OV90) | Potency (PA-1) | Potency (SKOV3) | Potency (Tov-21-G) | Potency (Tov112D) | activity, negative = cell killing [1, 4] -4.05% | activity, negative = cell killing [1, 3] -1.16%

CCCN(CCC)CCc1cccc2c1CC(=O)N2
inactive: Potency (JEG-3) | Potency (OV90) | Potency (PA-1) | Potency (SKOV3) | Potency (Tov-21-G) | Potency (Tov112D) | activity, negative = cell killing [1, 4] -4.59% | activity, negative = cell killing [1, 5] 4.33% | activity, negative = cell killing [1, 3] 2.12%

CC(=O)[C@@]1(O)CC[C@H]2[C@@H]3CCC4=CC(=O)CC[C@]4(C)[C@H]3CC[C@@]21C
inactive: Potency (JEG-3) | Potency (OV90) | Potency (PA-1) | Potency (SKOV3) | Potency (Tov-21-G) | Potency (Tov112D) | activity, negative = cell killing [1, 4] -19.9% | activity, negative = cell killing [1, 5] -29.7% | activity, negative = cell killing [1, 3] -20.5%

O=C1CC2(CCCC2)CC(=O)N1CCCCN1CCN(c2ncccn2)CC1
inactive: Potency (JEG-3) | Potency (OV90) | Potency (PA-1) | Potency (SKOV3) | Potency (Tov-21-G) | Potency (Tov112D) | activity, negative = cell killing [1, 4] -25.4% | activity, negative = cell killing [1, 3] -16.7%
active: Potency ([1]; tumour line A) 5.01 µM

N[C@@H](COP(=O)(O)O)C(=O)O
inactive: Potency (JEG-3) | Potency (OV90) | Potency (PA-1) | Potency (SKOV3) | Potency (Tov-21-G) | Potency (Tov112D) | activity, negative = cell killing [1, 4] -4.31% | activity, negative = cell killing [1, 5] -5.04% | activity, negative = cell killing [1, 3] -9.92%

CCc1c(C)[nH]c2c1C(=O)C(CN1CCOCC1)CC2 (configuration not stated)
inactive: Potency (JEG-3) | Potency (OV90) | Potency (PA-1) | Potency (SKOV3) | Potency (Tov-21-G) | Potency (Tov112D) | activity, negative = cell killing ([1]; at 20 µM (top of the series), tumour line C) -3.97% | activity, negative = cell killing ([1]; at 21.2 µM (top of the series), tumour line B) -15.8% | activity, negative = cell killing ([1]; at 21.2 µM (top of the series), tumour line D) 1.91%

Brc1c(NC2=NCCN2)ccc2nccnc12
inactive: Potency (JEG-3) | Potency (OV90) | Potency (PA-1) | Potency (SKOV3) | Potency (Tov-21-G) | Potency (Tov112D) | activity, negative = cell killing [1, 4] -5.79% | activity, negative = cell killing [1, 5] -4.16% | activity, negative = cell killing [1, 3] 4.36%

CCCCOCCOCCOCc1cc2c(cc1CCC)OCO2
inactive: Potency (JEG-3) | Potency (OV90) | Potency (PA-1) | Potency (SKOV3) | Potency (Tov-21-G) | Potency (Tov112D) | activity, negative = cell killing [1, 4] -4.83% | activity, negative = cell killing [1, 5] 11.7% | activity, negative = cell killing [1, 3] -0.263% | activity, negative = cell killing [1, 7] -11.5% | activity, negative = cell killing [1, 8] -27.9% | activity, negative = cell killing [1, 9] 13.4% | Potency (astro)
active: Potency ([1]; tumour line A) 31.6 µM

COc1ccc([C@@H]2Sc3ccccc3N(CCN(C)C)C(=O)[C@@H]2OC(C)=O)cc1
inactive: Potency (JEG-3) | Potency (OV90) | Potency (PA-1) | Potency (SKOV3) | Potency (Tov-21-G) | Potency (Tov112D) | activity, negative = cell killing [1, 3] -13.9%

Cc1cc(C)c(/C=C2\C(=O)Nc3ccccc32)[nH]1
inactive: Potency (JEG-3) | Potency (OV90) | Potency (PA-1) | Potency (SKOV3) | Potency (Tov-21-G) | Potency (Tov112D) | activity, negative = cell killing [1, 4] -6.6%
active: Potency ([1]; tumour line A) 31.6 µM
